GPR151 ag = activators of human GPR151; hit rate 1% among 650,000; activation, % at 11.2 µM; PathHunter beta-arrestin GPR151 cells, luminescence; Q8TDV0; AID 1508602; in the data active = activation above about 4.9%
Target sequence (Q8TDV0 whole entry, looked up): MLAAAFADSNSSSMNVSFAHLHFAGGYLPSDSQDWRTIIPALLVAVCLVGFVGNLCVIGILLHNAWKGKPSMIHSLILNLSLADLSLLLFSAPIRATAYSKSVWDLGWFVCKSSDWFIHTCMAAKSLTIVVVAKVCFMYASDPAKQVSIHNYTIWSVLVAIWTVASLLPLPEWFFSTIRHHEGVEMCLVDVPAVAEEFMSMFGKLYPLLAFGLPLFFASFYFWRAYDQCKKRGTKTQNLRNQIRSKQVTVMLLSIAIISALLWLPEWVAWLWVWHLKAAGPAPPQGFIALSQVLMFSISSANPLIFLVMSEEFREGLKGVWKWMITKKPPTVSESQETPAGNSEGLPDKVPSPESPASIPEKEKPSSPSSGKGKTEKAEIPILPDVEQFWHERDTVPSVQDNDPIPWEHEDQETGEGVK
TEAD-YAP block = TEAD-YAP interaction inhibition; HEK-TIYL cells, TEAD-Gal4/YAP UAS-luciferase luminescence; inhibition, % at 9.12 µM; hit rate 1.4% among 640,000; AID 1259422; in the data active = inhibition above about 32%
MITF primary = blocks human microphthalmia-associated transcription factor. AID 1259374. O75030. hit rate 0.91% among 650,000. inhibition, % at 2.6 µM. AlphaScreen MITF homodimerization, bead proximity signal; in the data active = inhibition above about 50%
FBW7 act = human FBW7 E3 ligase activation, primary screen. normalized activity (activation), % at 26.1 µM. hit rate 0.13% among 650,000. AlphaScreen FBW7–phospho-cyclin E peptide binding, activator screen. AID 1259310. Q969H0; in the data active = normalized activity above about 1.9%;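 also: purified mutant Fbw7 with reduced substrate affinity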
MITF inh conf = confirmation of human MITF inhibitors; shares compounds with MITF primary; AlphaScreen MITF homodimerization, biotin/His-MITF beads; inhibition, % at 2.6 µM; hit rate 16% among 4,700; AID 1259372;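 active = inhibition above a cutoff derived from the DMSO control wells, cut at about 28% in these data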;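 also: inhibitors lower the bead chemiluminescence by keeping MITF from dimerizing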
AlphaScreen DR = AlphaScreen optical interference, dose response counter-screen; shares compounds with MITF primary; AlphaScreen optical interference counterscreen, cell-free; IC50, µM; hit rate 6% among 480; call rule not given here
AS interf ctr = optically interferes with AlphaScreen signal; shares compounds with MITF primary; LysRS AlphaScreen counterscreen, signal interference, triplicate; inhibition, % at 2.6 µM; hit rate 7.6% among 4,700;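 active = inhibition above a cutoff derived from the DMSO control wells, cut at about 30% in these data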
Large screens that a line does not name were inactive (follow-up assays come after a bar, where shown). In the library only some 3.4% were active in any assay of this set; here they are far more common.

CN(C)c1cccc(Nc2nc3ncnc(NCCCN4CCCC4=O)c3[nH]2)c1	MITF primary 52.7 | MITF inh conf inactive | AS interf ctr inactive
COc1cc(C(=O)Nc2nnc(Cc3ccccc3)s2)cc(OC)c1OC	none
O=C(C1CCC1)N1CCC(Cn2cnc3ccccc32)CC1	MITF primary 52.2 | MITF inh conf inactive | AS interf ctr inactive
COc1cccc(-c2ccc(=O)n(CC(=O)Nc3cccc(C(=O)NC4CC4)c3)n2)c1	none
O=[N+]([O-])c1cc(C=Nc2ccc(N3CCOCC3)cc2)c(O)c([N+](=O)[O-])c1	MITF primary 74.5 | MITF inh conf 83.3 | AlphaScreen DR inactive | AS interf ctr inactive
COc1cc(CN2CCN(Cc3cccc(Cl)c3)CC2)c([N+](=O)[O-])cc1OC	MITF primary 57 | MITF inh conf inactive | AS interf ctr inactive
O=C(Cc1ccccc1)N/N=C/c1cccc2ccccc12	none
COc1ccc(CN2CCN(Cc3ccc(Cl)cc3)CC2)c(OC)c1	MITF primary 61 | MITF inh conf inactive | AS interf ctr inactive
COc1cc(OC)c(OC)cc1CN1CCN(Cc2ccccc2Br)CC1	none
CCCCCn1c(=S)[nH]c2cc(C(=O)Nc3ccc(F)c(Cl)c3)ccc2c1=O	none
O=C(CN1CCN(S(=O)(=O)/C=C/c2ccccc2)CC1)c1ccco1	none
C=CCOc1ccc(/C=C2/C(=O)ON=C2C)cc1Br	none
NC(=O)c1c(NC(=O)c2ccccc2Cl)sc2c1CCCC2	none
Cn1nnnc1SCC1=C(C(=O)O)N2C(=O)C(N)C2SC1 (configuration not stated)	none
Clc1cc(CNC2CCN(Cc3ccccc3)CC2)cc2c1OCCO2	MITF primary 58 | MITF inh conf inactive | AS interf ctr inactive
O=CN1CCN(C(=O)COc2ccc(Br)cc2Cl)CC1	MITF primary 70 | MITF inh conf inactive | AS interf ctr inactive
CCOc1ccc2nc(NCCCO)[nH]c2c1	none
Cc1c(NC(=O)CCN2C(=O)C3C4CCC(C4)C3C2=O)ccc(Br)c1Cl (configuration not stated)	MITF primary 68 | MITF inh conf inactive | AS interf ctr inactive
Cc1cc(NC(=O)CN2CCOCC2)c2ccccc2n1	none
CN1CCN(CC(=O)Nc2c3c(nc4ccccc24)CCCC3)CC1	MITF primary 60 | MITF inh conf inactive | AS interf ctr inactive
O=[N+]([O-])c1ccccc1/C=C/CN1CCN(Cc2ccc3c(c2)OCO3)CC1	MITF primary 59 | MITF inh conf inactive | AS interf ctr inactive
CC(=O)Nc1ccc(CN2CCN(C)CC2)cc1	MITF primary 80 | MITF inh conf inactive | AS interf ctr inactive
CCC(C)NCCOCCOc1ccc(C)cc1Cl (configuration not stated)	MITF primary 76.5 | MITF inh conf inactive | AS interf ctr inactive
CC(=O)N[C@@H](CC(C)C)C(=O)NCC1Cc2cc(-c3ccccc3C(C)=O)ccc2O1 (some centres not stated)	none
O=C(c1ccccc1)N1CCN(CC2CC3C=CC2C3)CC1 (configuration not stated)	none
CC(C)c1ccc(-c2csc(NC(=O)c3ccc(S(=O)(=O)N(C)c4ccccc4)cc3)n2)cc1	none
COc1ccc(C2Nc3ccccc3C(=O)N2c2ccc(NC(C)=O)cc2)cc1 (configuration not stated)	none
CS(=O)(=O)N(CC(=O)Nc1ccc(F)cc1)c1ccc(Oc2ccccc2)cc1	MITF primary 68 | MITF inh conf inactive | AS interf ctr inactive
Cc1ccccc1NS(=O)(=O)c1ccc(Cl)c(C(=O)Nc2cccc(C(=O)O)c2)c1	none
Cc1ccc(C)c(NC(=O)CCN2CCN(C/C=C/c3ccccc3)CC2)c1	none
Cc1ccc(C2NS(=O)(=O)N=C2N)cc1 (configuration not stated)	MITF primary 52 | MITF inh conf inactive | AS interf ctr inactive
COc1cc(/C(N)=N/O)ccc1OC(F)F	none
CCN1C(=O)CC(CC(=O)N2CCCC(c3ccccc3)CC2)(c2ccccc2C)C1=O (configuration not stated)	none
O=[N+]([O-])c1cccc(CN2CCN(S(=O)(=O)c3ccccc3)CC2)c1	MITF primary 70 | MITF inh conf inactive | AS interf ctr inactive
Cc1cnc(N2CCN(Cc3ccc4c(c3)OCO4)CC2)nc1NCCN1CCOCC1	none
CC1CCN(Cc2ccc(O)c3ncccc23)CC1	TEAD-YAP block 41, MITF primary 83 | MITF inh conf 97 | AS interf ctr 100
COc1cccc(OC)c1C(=O)N1CCN(Cc2ccccc2C(F)(F)F)CC1	MITF primary 52 | MITF inh conf inactive | AS interf ctr inactive
Cc1cccc(NC(=O)CNCc2cccnc2)c1C	MITF primary 83 | MITF inh conf inactive | AS interf ctr inactive
CCOc1ccc(C(=O)NCCCCCC(=O)O)cc1	none
Cc1ccc(C(=O)Oc2cccc(/C=N/N=C3\NC(=O)C(CC(=O)O)S3)c2)cc1 (configuration not stated)	none
Cc1ccccc1/C=C1\N=C(c2cc(C3=N/C(=C/c4ccccc4C)C(=O)O3)cc(C3=N/C(=C/c4ccccc4C)C(=O)O3)c2)OC1=O	MITF primary 58.7 | MITF inh conf 45.7 | AS interf ctr inactive
O=C(NCc1cccnc1)C1CCN(CC2CC=CCC2)CC1 (configuration not stated)	MITF primary 63 | MITF inh conf inactive | AS interf ctr inactive
CCOC(=O)C1CCN(c2c(N(CC)CC)c(=O)c2=O)CC1	none
c1ccc(COc2ccccc2OCCNCCN2CCOCC2)cc1	MITF primary 66 | MITF inh conf inactive | AS interf ctr inactive
N#C/C(=C\c1ccc(-c2cccc([N+](=O)[O-])c2)o1)C(N)=S	none
CC(=O)c1cccc(NC(=O)COC(=O)c2cc[n+]([O-])cc2)c1	none
Cc1ccc(CN2CCN(S(=O)(=O)c3ccccc3[N+](=O)[O-])CC2)cc1	MITF primary 58 | MITF inh conf inactive | AS interf ctr inactive
Cc1cccc(N2CCn3c2nc2c3c(=O)n(C)c(=O)n2C)c1C	none
Cc1ccccc1CN1CCN(Cc2ccncc2)CC1	MITF primary 60 | MITF inh conf inactive | AS interf ctr inactive
COCc1nc2ccccc2n1CCc1noc(-c2ccccc2OC)n1	MITF primary 94.9 | MITF inh conf inactive | AS interf ctr inactive
Cc1cccc(CN2CCN(CC3CC=CCC3)CC2)c1 (configuration not stated)	MITF primary 67 | MITF inh conf inactive | AS interf ctr inactive

Screening results from PubChem BioAssay.
